{
  "source": "paper PMC4336329",
  "about": "(PLoS ONE, 2015)",
  "note": "Out of some 310,000 compounds screened, about 14,000 (4.5%) showed an effect of 50% or more. Effects have a minus sign here. For the sample, strong results were picked, then their nearest neighbours and some compounds at random.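 Also: peak tail current of the secondary pulse compared with the same well before compound.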",
  "data": [
    {"target": "human ether-à-go-go-related gene (hERG) potassium channel (human, UniProt Q12809)", "sequence (Q12809 whole entry, looked up)": "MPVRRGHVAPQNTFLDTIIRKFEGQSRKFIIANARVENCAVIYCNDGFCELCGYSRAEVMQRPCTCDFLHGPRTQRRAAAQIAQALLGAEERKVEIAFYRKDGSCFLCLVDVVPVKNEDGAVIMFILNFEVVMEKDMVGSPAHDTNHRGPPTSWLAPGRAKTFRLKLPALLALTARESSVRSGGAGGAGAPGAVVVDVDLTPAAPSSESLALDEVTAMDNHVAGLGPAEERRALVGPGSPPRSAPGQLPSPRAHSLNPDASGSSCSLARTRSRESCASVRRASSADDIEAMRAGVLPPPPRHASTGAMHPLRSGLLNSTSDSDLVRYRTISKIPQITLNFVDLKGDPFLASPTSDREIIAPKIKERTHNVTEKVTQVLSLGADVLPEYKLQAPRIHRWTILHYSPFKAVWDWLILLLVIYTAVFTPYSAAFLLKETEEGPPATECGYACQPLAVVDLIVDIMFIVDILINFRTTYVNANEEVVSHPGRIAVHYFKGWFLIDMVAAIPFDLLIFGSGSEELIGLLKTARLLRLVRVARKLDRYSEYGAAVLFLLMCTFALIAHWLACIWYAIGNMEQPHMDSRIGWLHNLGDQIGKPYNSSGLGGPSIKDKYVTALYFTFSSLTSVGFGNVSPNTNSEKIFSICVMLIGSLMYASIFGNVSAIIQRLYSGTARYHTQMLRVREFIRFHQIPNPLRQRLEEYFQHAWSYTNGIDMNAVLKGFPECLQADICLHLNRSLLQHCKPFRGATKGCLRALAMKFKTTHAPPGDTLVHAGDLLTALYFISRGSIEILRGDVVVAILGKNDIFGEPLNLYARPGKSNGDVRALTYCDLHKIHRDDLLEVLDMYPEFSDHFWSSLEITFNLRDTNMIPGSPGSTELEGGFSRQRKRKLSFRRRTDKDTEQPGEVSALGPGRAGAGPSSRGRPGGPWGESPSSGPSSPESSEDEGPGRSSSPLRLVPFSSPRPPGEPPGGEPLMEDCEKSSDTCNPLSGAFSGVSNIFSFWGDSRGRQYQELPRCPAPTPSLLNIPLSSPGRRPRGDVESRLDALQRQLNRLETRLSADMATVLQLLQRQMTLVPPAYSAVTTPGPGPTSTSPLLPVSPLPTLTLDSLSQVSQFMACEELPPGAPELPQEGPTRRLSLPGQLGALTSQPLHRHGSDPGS", "test": "primary screen, population patch clamp on CHO cells stably expressing hERG; higher = less effect of the substance", "units": {"hERG current change (%, negative = inhibition) at 10uM": "%"}, "values": [
      {"smiles": "CCc1nn2c(=O)cc(COC(=O)c3ccc(SC)cc3OC)nc2s1", "hERG current change (%, negative = inhibition) at 10uM": -18.7},
      {"smiles": "O=C(NCCCN1CCOCC1)c1ccc(CS(=O)(=O)c2ccc(Br)cc2)o1", "hERG current change (%, negative = inhibition) at 10uM": -6.32},
      {"smiles": "COCc1cc(=O)[nH]c(Nc2nc(C)c3ccccc3n2)n1", "hERG current change (%, negative = inhibition) at 10uM": -8.74},
      {"smiles": "CN(CCNC(=O)c1ccc(CS(=O)(=O)c2ccc(Br)cc2)o1)CCc1ccccc1", "hERG current change (%, negative = inhibition) at 10uM": -77.5},
      {"smiles": "Cc1c(NC(=O)COC(=O)CSc2ccc(C(N)=O)cc2[N+](=O)[O-])c(=O)n(-c2ccccc2)n1C", "hERG current change (%, negative = inhibition) at 10uM": 23.1},
      {"smiles": "COc1ccc(CC(=O)N2CCc3cc(OC)c(OC)cc3C2C)c(OC)c1", "note": "(stereo not shown)", "hERG current change (%, negative = inhibition) at 10uM": -6.22},
      {"smiles": "CC1CCN(CCCNC(=O)CCCNC(=O)Cn2cnc3sc4c(c3c2=O)CCCC4)CC1", "hERG current change (%, negative = inhibition) at 10uM": 12.3},
      {"smiles": "CC(C)Oc1ccc(C(=O)NC2CCCCC2)cc1", "hERG current change (%, negative = inhibition) at 10uM": 10.3},
      {"smiles": "Cc1ccc(C)n1-c1nnc(N2CCC(C(=O)NCCCN3CC(C)CC(C)C3)CC2)s1", "note": "(stereo not shown)", "hERG current change (%, negative = inhibition) at 10uM": -17.7},
      {"smiles": "COCCNS(=O)(=O)c1ccc2c(c1)Cc1cc(S(=O)(=O)NCCOC)ccc1-2", "hERG current change (%, negative = inhibition) at 10uM": -22.1},
      {"smiles": "CCSc1nnc(NC(=O)C2CCCCC2C(=O)OCC(F)(F)C(F)F)s1", "note": "(stereo not shown)", "hERG current change (%, negative = inhibition) at 10uM": 17.9},
      {"smiles": "Cc1cc(C=C2C(=O)c3ccccc3C2=O)c(C)n1-c1ccccc1", "hERG current change (%, negative = inhibition) at 10uM": 7.13},
      {"smiles": "Cc1c(CC(=O)O)c(=O)oc2c(C)c(OCc3c(F)cccc3Cl)ccc12", "hERG current change (%, negative = inhibition) at 10uM": 5.53},
      {"smiles": "CC(C)C(c1nnnn1Cc1ccc(F)cc1)N1CCN(C(=O)c2ccco2)CC1", "note": "(stereo not shown)", "hERG current change (%, negative = inhibition) at 10uM": -49.1},
      {"smiles": "COc1ccc(CCC(=O)NC2CCCN(Cc3ccc(Cl)cc3)C2)cc1OC", "note": "(stereo not shown)", "hERG current change (%, negative = inhibition) at 10uM": -48.2},
      {"smiles": "COc1cc(C(=O)Nc2ccc3nc4n(c(=O)c3c2)CCCCC4)cc(OC)c1OC", "hERG current change (%, negative = inhibition) at 10uM": -67.7},
      {"smiles": "CC1CCCN(S(=O)(=O)c2ccc(CN3C(=O)c4cccnc4C3=O)cc2)C1", "note": "(stereo not shown)", "hERG current change (%, negative = inhibition) at 10uM": -58},
      {"smiles": "CCOC(=O)c1cc2c(=O)n3ccccc3nc2n(C(C)C)c1=NC(=O)c1c(-c2ccccc2Cl)noc1C", "hERG current change (%, negative = inhibition) at 10uM": 24.3},
      {"smiles": "O=C(N/N=C/c1ccc([N+](=O)[O-])cc1)c1cccnc1", "hERG current change (%, negative = inhibition) at 10uM": 0.658},
      {"smiles": "COc1cc2c(cc1OC)-c1cc(Nc3ccccc3)nc(=O)n1CC2", "hERG current change (%, negative = inhibition) at 10uM": -64.1},
      {"smiles": "COc1cc(C(=S)N2CCOCC2)ccc1O", "hERG current change (%, negative = inhibition) at 10uM": 29.3},
      {"smiles": "O=C(CSc1nc2ccc([N+](=O)[O-])cc2s1)NC1CCS(=O)(=O)C1", "note": "(stereo not shown)", "hERG current change (%, negative = inhibition) at 10uM": -5.62},
      {"smiles": "O=C(O/N=C\\c1ccc(N2CCOCC2)c([N+](=O)[O-])c1)c1ccc(F)cc1", "hERG current change (%, negative = inhibition) at 10uM": -6.14},
      {"smiles": "COc1ccc(C)cc1NC(=O)CCN1CCN(c2ccccc2F)CC1.Cl", "hERG current change (%, negative = inhibition) at 10uM": -19.9},
      {"smiles": "Cc1ccc2c(CC(=O)OCc3cc(=O)n4c(n3)sc3ccccc34)coc2c1", "hERG current change (%, negative = inhibition) at 10uM": 5.05},
      {"smiles": "C=CCn1c(N2CCN(c3ccc(OC)cc3)CC2)nc2c1c(=O)n(C)c(=O)n2C", "hERG current change (%, negative = inhibition) at 10uM": -32.1},
      {"smiles": "COc1cc(S(=O)(=O)NCC2CCCO2)c(OC)cc1Cl", "note": "(stereo not shown)", "hERG current change (%, negative = inhibition) at 10uM": 10.6},
      {"smiles": "CCOC(=O)c1ccc(NC(=O)C2C3C=CC(C3)C2C(=O)O)cc1", "note": "(stereo not shown)", "hERG current change (%, negative = inhibition) at 10uM": 4.67},
      {"smiles": "O=C(NCc1cccnc1)/C(=C/c1ccco1)NC(=O)c1ccccc1", "hERG current change (%, negative = inhibition) at 10uM": -58.6},
      {"smiles": "N#Cc1ccc(OCC(=O)NCCN2CCOCC2)cc1", "hERG current change (%, negative = inhibition) at 10uM": -11.7},
      {"smiles": "O=C(c1cc([N+](=O)[O-])cc([N+](=O)[O-])c1)N(Cc1nnc(-c2ccccc2Cl)o1)C1CC1", "hERG current change (%, negative = inhibition) at 10uM": -36.8},
      {"smiles": "COc1cccc(CNC(=S)Nc2cc(C)cc(C)c2)c1", "hERG current change (%, negative = inhibition) at 10uM": 6.62},
      {"smiles": "O=C(O)c1ccccc1NS(=O)(=O)c1ccc2c3c(cccc13)C(=O)N2", "hERG current change (%, negative = inhibition) at 10uM": 16.1},
      {"smiles": "COc1ccc(NC(=O)c2ccccc2NC(=O)c2ccco2)c(OC)c1", "hERG current change (%, negative = inhibition) at 10uM": -73.4},
      {"smiles": "O=C(O)C1CC(=O)N(CCc2ccccc2)C1", "note": "(stereo not shown)", "hERG current change (%, negative = inhibition) at 10uM": 6.79},
      {"smiles": "CC(=O)N1CSCC1C(=O)NNS(=O)(=O)c1cccc(C(F)(F)F)c1", "note": "(stereo not shown)", "hERG current change (%, negative = inhibition) at 10uM": 8.58},
      {"smiles": "Cc1ccc(-n2cc(CNCCn3nc(C)cc3C)c(-c3ccc(F)cc3)n2)cc1", "hERG current change (%, negative = inhibition) at 10uM": -50.8},
      {"smiles": "O=C(N/N=C/c1cccc(O)c1)c1ccc(COc2cccc3cccnc23)cc1", "hERG current change (%, negative = inhibition) at 10uM": 22.8},
      {"smiles": "Clc1ccc(-c2csc(N/N=C\\c3cccnc3)n2)cc1", "hERG current change (%, negative = inhibition) at 10uM": 6.05},
      {"smiles": "CCN(CC)Cc1ccccc1Sc1ccccc1.O=C(O)/C=C\\C(=O)O", "hERG current change (%, negative = inhibition) at 10uM": -53.3},
      {"smiles": "C=CCN(CC=C)CCCOc1ccc(C)cc1OC.O=C(O)C(=O)O", "hERG current change (%, negative = inhibition) at 10uM": -45.1},
      {"smiles": "O=C(Nc1ccc(F)cc1F)N1CCCN(c2ccc([N+](=O)[O-])cn2)CC1", "hERG current change (%, negative = inhibition) at 10uM": -50.2},
      {"smiles": "O=C(CN1CCN(c2ccccc2F)CC1)c1ccc2cc[nH]c2c1", "hERG current change (%, negative = inhibition) at 10uM": -82.9}
    ]}
  ]
}
